# Bioassay records: PubChem BioAssay, several laboratories
# M18AAP inhibitor: PfM18AAP enzyme inhibition. recombinant PfM18AAP, H-Glu-NHMec fluorogenic cleavage. inhibition, % at 7.35 µM. 290,000 compounds, 1.2% hits. AID 1822;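 active = inhibition above the campaign mean inhibition over all tested compounds plus 3 SD, cut at about 28% in these data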;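 also: 0% = plate median of test compound wells and 100% = 2 mM ZnCl2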
# pPAFAH FP inh: inhibitors of human plasma PAF acetylhydrolase (pPAFAH) | Q13093 | recombinant pPAFAH, FP-rhodamine probe fluorescence polarization | inhibition, % at 3.39 µM | 330,000 compounds, 1.5% hits;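 active = inhibition above the mean inhibition across the screen plus 3 SD, cut at about 25% in these data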;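 also: inhibitors block binding of the rhodamine activity-based probe so polarization drops; 0% = enzyme with DMSO and 100% = wells lacking pPAFAH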
# DSG3 Ab inh: blocks pemphigus antibody binding to human desmoglein-3; DSG3-coupled beads, scFv-anti-DSG3-GFP binding, flow cytometry; active compounds read low; binding (percent of control), % at 10 µM; 310,000 compounds, 0.48% hits;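 active = binding more than 3 SD below its plate's average and above zero; inconclusive = below that plate limit but binding exactly zero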;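 also: hits lower antibody fragment binding to DSG3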
# PAFAH2 inh: PAFAH2 (human) inhibition. Q99487. recombinant PAFAH2, FP-rhodamine activity probe, fluorescence polarization. inhibition, % at 3.39 µM. 340,000 compounds, 0.99% hits. AID 492956;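 active = inhibition above the mean over all tested compounds plus 3 SD, cut at about 30% in these data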;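 also: inhibitors block probe labeling of enzyme so polarization drops; 0% = enzyme with DMSO and 100% = wells lacking PAFAH2 protein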
# PAFAH1B2 FP inh: PAFAH1B2 (human) inhibition; P68402; recombinant PAFAH1B2, FP-rhodamine activity probe, fluorescence polarization; inhibition, % at 3.39 µM; 340,000 compounds, 1.2% hits; AID 492953;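 active = inhibition above the mean of all tested compounds plus 3 SD, cut at about 24% in these data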;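 also: 0% = enzyme with DMSO and 100% = wells lacking PAFAH1B2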
# Target sequence (P68402 whole entry, looked up): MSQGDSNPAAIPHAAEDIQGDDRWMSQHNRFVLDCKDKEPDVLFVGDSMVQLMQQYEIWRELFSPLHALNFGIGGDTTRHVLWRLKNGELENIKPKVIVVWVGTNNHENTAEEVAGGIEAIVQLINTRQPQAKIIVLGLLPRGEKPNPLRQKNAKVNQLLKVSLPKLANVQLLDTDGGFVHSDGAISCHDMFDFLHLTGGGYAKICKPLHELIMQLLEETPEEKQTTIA
# PAFAH1B3 FP inh: blocks human PAF acetylhydrolase 1B catalytic subunit 3 | recombinant PAFAH1B3, FP-rhodamine probe, fluorescence polarization | inhibition, % at 3.39 µM | 340,000 compounds, 0.28% hits;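 active = inhibition above the screen-wide average of all tested compounds plus 3 SD, cut at about 25% in these data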;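 also: 0% = enzyme with DMSO only and 100% = wells lacking PAFAH1B3 protein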
# * = called active by the depositor; u = inconclusive; x = no result shown; ! = not active in a repeat. An excerpt weighted towards active compounds, which were near 3.8% of everything screened.
SMILES,M18AAP inhibitor,pPAFAH FP inh,DSG3 Ab inh,PAFAH2 inh,PAFAH1B2 FP inh,PAFAH1B3 FP inh
COc1ccc(OC)c(S(=O)(=O)NC(C)CCc2ccccc2)c1 (stereo unspecified),1,6,119,2,17,2
Nc1ccc(CNC(=O)OCC2c3ccccc3-c3ccccc32)cc1,x,2,94,0,3,8
O=C(O)c1ccccc1C(=O)NNc1cccc(Cl)n1,45*,0,111,1,2,-1
CCn1c(CSc2nnc(-c3ccncc3)n2C)nc2cc(C(=O)O)ccc21,-3,26*,97,49*,37*,36*
O=C(CN(Cc1ccc(F)cc1)C(=O)c1csnn1)NC1CCCC1,-4,5,109,8,0,0
Cc1cccc(Nc2cc(=O)n(C)c(=O)[nH]2)c1,-12,2,95,1,1,8
Cn1c(=O)c2ccccc2n2c(=S)[nH]nc12,25,4,112,2,1,9
CCOC(=O)c1sc(Nc2ccccc2)nc1C,-10,9,x,0,2,4
CC(C)Oc1ccc(Cc2cnc(=S)[nH]c2N)cc1,31*,3,104,-3,5,3
CN(C(=O)COC(=O)C12CC3CC(CC(Cl)(C3)C1)C2)C1(C#N)CCCCC1,x,-4,98,6,24*,5
CCC1CCCCN1C(=O)CCS(=O)(=O)c1ccc2c(c1)CCN2C(C)=O (stereo unspecified),-5,6,88,11,1,1
CCOC(=O)c1cc(C)sc1NC(=O)CN1CCN(C(=O)c2ccco2)CC1,10,26*,x,4,1,5
COC(=O)c1[nH]c2ccc(C)cc2c1NC(=O)NC1CCCCC1,-1,0,99,-1,0,3
N#CC1=C(S)N(c2ccccc2)C(c2ccc(-c3cccc(Cl)c3)o2)NC1=O (stereo unspecified),-1,28*,103,7,5,-2
O=C(COC(=O)c1ccc(Cl)nc1)NCc1ccc(F)cc1,x,9,x,11,-3,1
CCc1ccc(S(=O)(=O)/N=C2\C=C(Nc3ccc(C(=O)O)cc3)C(=O)c3ccccc32)cc1,8,33*,99,50*,32*,58*
Cc1cc(=O)n2nc(N3CCC(C(=O)NCc4ccccc4F)CC3)sc2n1,3,4,101,4,-4,3
C/C(N)=C(/C#N)C(=O)CSc1nnc(-c2ccc(OC(F)F)cc2)o1,-8,11,80*!,0,-2,-2
O=C(NCC1CCCN1S(=O)(=O)c1cccs1)c1cccc(F)c1 (stereo unspecified),x,-2,103,3,-5,4
Cc1ccc(NS(=O)(=O)c2ccc(/C=C/C(=O)O)cc2)cc1Cl,1,29*,104,10,14,-3
Cc1ccc(C2CN(CCC(N)=O)C(=O)CO2)cc1 (stereo unspecified),x,7,101,-4,-4,10
CCc1ccc2[nH]c3nc(N/N=C/c4ccc(O)cc4O)nnc3c2c1,26,28*,95,14,23,26*
CCN(CC)C(=O)CSc1nc2c(sc(=S)n2-c2ccccc2)c(=O)n1-c1ccc(OC)cc1OC,26,1,101,5,5,8
Cc1cc(C)cc(C(=O)Oc2cc(C)[nH]c(=O)c2[N+](=O)[O-])c1,-3,1,131,6,2,12
CCOc1ccc(-n2ccc(=O)c(C(=O)Nc3ccc(S(=O)(=O)Nc4nccs4)cc3)n2)cc1,2,17,101,12,5,5
SMILES,M18AAP inhibitor,pPAFAH FP inh,DSG3 Ab inh,PAFAH2 inh,PAFAH1B2 FP inh,PAFAH1B3 FP inh
CCCC1CC(C)(/C(C)=N\NC(N)=S)OC1=O (stereo unspecified),28*,-3,107,-1,4,4
O=C(CSc1ccc(-c2ccco2)nn1)c1ccccc1,-19,34*,106,0,-2,4
N#C/C(=C(/O)COC(=O)c1ccc(C#N)cc1)c1nc2ccccc2s1,7,25*,99,12,6,8
COC/C=C/C1=CC2=CC(=O)C(C)(OC(=O)c3cnc4ccccc4n3)C(=O)C2=CN1CCc1ccccn1 (stereo unspecified),x,25*,x,x,x,x
COc1cc(OC)cc(-c2n[nH]c(=S)n2-c2ccc3c(c2)OCO3)c1,32*,0,x,3,4,12
COc1cc(/C=C2/C(=N)N3OC(C)=CC3=NC2=O)ccc1OC(=O)c1ccco1,-2,7,61*,2,-5,8
